S1P4 agonist: S1P4 receptor agonists, primary screen, cell-based. activation, % at 4.98 µM. 220,000 compounds, 0.35% hits. AID 1509, 2009. S1P4-expressing cell line, agonist reporter assay; in the data active = activation above about 11%;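 also: 0% = DMSO vehicle and 100% = reference agonist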
S1P3 antagonist: S1P3 receptor antagonists, primary screen, cell-based; Sphingosine 1-phosphate receptor 3 (Homo sapiens), Q99500; CHO S1P3 NFAT-BLA reporter, FRET fluorescence, antagonist mode; inhibition, % at 4.98 µM; 170,000 compounds, 0.27% hits; AID 485, 2006;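 active = inhibition above the plate cutoff, the mean inhibition of test wells on that plate plus 3 SD, cut at about 28% in these data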;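 also: cells challenged with S1P at its EC80 of 0.8 µM; blue over green emission ratio from cleaved BLA substrate after 4 h stimulation; 0% = S1P-stimulated wells and 100% = unstimulated DMSO-only wells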
Target sequence (Q99500 whole entry, looked up): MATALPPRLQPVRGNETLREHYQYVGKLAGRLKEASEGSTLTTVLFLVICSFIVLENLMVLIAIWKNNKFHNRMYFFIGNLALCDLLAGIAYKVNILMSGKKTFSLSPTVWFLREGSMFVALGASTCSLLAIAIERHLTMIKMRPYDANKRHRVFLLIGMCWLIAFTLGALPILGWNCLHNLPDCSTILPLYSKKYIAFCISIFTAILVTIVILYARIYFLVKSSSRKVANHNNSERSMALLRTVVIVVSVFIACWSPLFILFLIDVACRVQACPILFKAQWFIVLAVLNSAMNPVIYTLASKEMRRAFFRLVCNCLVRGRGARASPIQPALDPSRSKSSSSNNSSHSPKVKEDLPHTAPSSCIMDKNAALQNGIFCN
S1P4 antagonist: S1P4 receptor antagonists, primary screen, cell-based; inhibition, % at 4.98 µM; AID 1510, 2009; Sphingosine 1-phosphate receptor 4 (Homo sapiens), O95977; 220,000 compounds, 0.26% hits; S1P4-expressing cells, antagonist mode, reporter read-out; in the data active = inhibition above about 29%;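 also: 0% = wells stimulated with agonist and 100% = vehicle wells without agonist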
p97 inhibitor: inhibitors of human p97 ATPase, primary screen, biochemical; 220,000 compounds, 0.42% hits; Transitional endoplasmic reticulum ATPase (Homo sapiens), P55072; inhibition, % at 8 µM; AID 1481, 2009; recombinant p97 ATPase, Kinase-Glo ATP luminescence, 3 h; in the data active = inhibition above about 15%;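 also: 0% = DMSO vehicle and 100% = wells lacking enzyme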
Redox H2O2 prof: compounds producing H2O2 with reducing agent – biochemical, NIH compound library profiling, artefact control for MLSCN library redox annotation, primary screen | DTT-dependent redox cycling H2O2, phenol red/HRP absorbance; 100% = 100 µM peroxide control, 0% = buffer | 200,000 compounds, 0.03% hits | activation, % at 10 µM | AID 878, 2007;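 active = activation of at least 50% relative to the plate's high and low controls in the primary single-dose screen; inactive = activation below 50%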;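 also: compound incubated with DTT at 0.8 mM final as the reducing agent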
UBC9 SUMO inh: inhibitors of in vitro SUMOylation cascade, primary screen, biochemical, HTRF, uHTS; HTRF SUMOylation assay, SAE1/SAE2 + UBC9; inhibition, % at 35 µM; 290,000 compounds, 0.36% hits; AID 2006, 2009; in the data active = inhibition above about 50%, passing the limit was not always enough
Target sequence (P63279 whole entry, looked up): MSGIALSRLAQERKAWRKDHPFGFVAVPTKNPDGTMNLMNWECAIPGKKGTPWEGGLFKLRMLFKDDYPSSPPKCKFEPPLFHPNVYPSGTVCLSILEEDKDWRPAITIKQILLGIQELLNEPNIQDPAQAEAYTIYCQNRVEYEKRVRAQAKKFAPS
S1P4 agonist cf: S1P4 receptor agonists, retest, confirmation, cell-based, high throughput. 740 compounds, 7% hits. shares compounds with S1P4 agonist. AID 1523, 2009. S1P4 agonist cell-based reporter assay. activation, % at 4.98 µM; in the data active = activation above about 12%;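 also: 0% = vehicle and 100% = full reference agonist response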
S1P1 ag: S1P1 receptor agonists, human, counter-screen for S1P4 agonist project, cell-based | S1P1 agonist cell-based assay, activation | shares compounds with S1P4 agonist | 740 compounds, 4% hits | AID 1563, 2009 | activation, % at 4.98 µM; in the data active = activation above about 21%;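 also: 0% = vehicle wells and 100% = reference agonist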
An asterisk follows results filed as active; / = no result shown. Most compounds without a hit are left out; they make up all but 1.1% or so of the library.

SMILES	S1P4 agonist	S1P3 antagonist	S1P4 antagonist	p97 inhibitor	Redox H2O2 prof	UBC9 SUMO inh	S1P4 agonist cf	S1P1 ag
CN(CCC#N)C(=O)COC(=O)c1ccc(Cl)c(S(N)(=O)=O)c1	1	2	-18	-3	1	4	/	/
c1ccc(-c2nnsc2-c2ccccc2)cc1	/	/	/	/	/	-6	/	/
Cc1ccc(C(N)=S)c(C)c1	17*	-7	4	2	1	/	-2	1
C/C(=N\N1CCN(Cc2ccc(Cl)cc2)CC1)c1ccc(F)cc1	75*	2	-2	-5	/	5	-2	4
CC1CN(C(=O)Nc2ccc(F)cc2F)CC(C)O1 (configuration not stated)	/	/	/	/	/	-3	/	/
c1ccc2c(c1)N1CCCN=C1N2CCN1CCCCC1	18*	-12	6	-2	-1	12	-2	6
CC1=NN(c2ccc(N)cc2)C(=O)C1	-3	/	-9	11	0	8	/	/
CCOC(=O)c1c(NC(=O)CN2CCCc3ccccc32)sc(C(C)=O)c1C	16*	7	-3	2	0	13	-2	4
COc1ccc(C2C(C#N)=C(C)NC(C)=C2C(=O)OC(C)C)c(OC)c1 (configuration not stated)	1	-6	-2	2	-1	5	/	/
CCCn1c(SCC(=O)Nc2ccc3c(c2)CCC3)n[nH]c1=O	16*	-3	2	3	0	20	-1	-8
Cc1nc2ccc(NC(=O)c3ccc(Cl)c([N+](=O)[O-])c3)cc2s1	-1	-4	-12	1	1	-8	/	/
COc1ccccc1NC(=O)Cc1cccs1	2	12	3	1	1	18	/	/
COc1ccc(N(CC(=O)NCCSc2ccccn2)S(=O)(=O)c2ccccc2)c(OC)c1	/	/	/	/	/	1	/	/
CCC(C)(c1nnnn1-c1c(C)cccc1C)N(N=O)c1ccccc1Cl (configuration not stated)	1	4	2	-8	1	-9	/	/
Cc1cc(=S)cc(C)n1CCO	11*	0	-2	4	1	1	-1	1
OCCC1CCCCN1CC(O)COCc1ccc(Cl)cc1 (configuration not stated)	/	/	/	/	/	-2	/	/
Cc1ccc(N2CC(C(=O)Nc3c(C)n(C)n(-c4ccccc4)c3=O)CC2=O)cc1 (configuration not stated)	2	-13	3	-1	0	19	/	/
CCc1ccc(O)c(N=Cc2ccccc2O)c1	0	-16	-1	6	0	9	/	/
CC1C(O)=C(c2nc3ccccc3[nH]2)C(=N)N1c1ccccc1 (configuration not stated)	0	1	8	-8	0	-28	/	/
O=C(Nc1cc(S(=O)(=O)Nc2ccc(Cl)cc2)ccc1N1CCCCC1)c1ccc(F)cc1Cl	1	-5	-8	3	0	-5	/	/
Cc1nn(C)cc1/C=N/NC(=S)Nc1ccc(Cl)cc1Cl	15*	3	-89	-1	1	9	0	5
O=C(CSc1nnc(CNC(=O)c2ccco2)o1)Nc1ccccc1F	/	/	/	/	/	5	/	/
Cc1ccc(OCC(=O)N/N=C/c2ccc3c(c2)OCO3)cc1C	12*	-2	13	2	-1	33	-2	1
C=CCn1c(COc2cc(C)ccc2C(C)C)nnc1SCC(=O)c1c(N)n(C)c(=O)n(C)c1=O	13*	-1	-7	3	0	10	0	1
O=C(O)c1cccc(N=C2NC(=O)C(CO)(CO)S2)c1	/	/	/	/	/	27	/	/
SMILES	S1P4 agonist	S1P3 antagonist	S1P4 antagonist	p97 inhibitor	Redox H2O2 prof	UBC9 SUMO inh	S1P4 agonist cf	S1P1 ag
CN(Cc1ccccc1)c1nnc(N)s1	13*	-2	-10	6	1	4	-1	-8
Cc1ccc2c(c1)sc(-c1ccc(N(C)C)cc1)[n+]2C	/	/	/	/	/	5	/	/
CC(=O)Nc1nn(C)c2nc(C)cc(C)c12	28*	-7	2	-3	0	24	-2	0
CCCC(=Nc1ccccc1)C1=C(O)C(C(=O)OC)C(C)(C)CC1=O (configuration not stated)	1	-21	3	1	0	38	/	/
CC(=O)Nc1ccc(S(=O)(=O)Oc2ccc(C(=S)N3CCCCC3)cc2)cc1	29*	-5	-4	-8	-1	8	0	7
O=c1[nH][nH]c2nc(C(F)(F)F)cc(C(F)(F)F)c12	67*	2	-11	-2	0	7	0	-3
COc1ccc(-c2nnn(CC(=O)N(CCO)C(C(=O)NC3CCCC3)c3ccncc3)n2)cc1 (configuration not stated)	76*	-4	-23	3	1	2	-2	-4
CCOC(=O)c1ccc2c(c1)C(=O)N(C1CCCCC1)C2=O	25*	32	-17	-2	0	5	-2	4
COc1ccc(CNC(=O)c2sc3nc4c(c(C(F)(F)F)c3c2N)CCC4)cc1	196*	-3	-16	3	1	10	-2	-9
COc1ccc(C2c3cc(OC)c(OC)cc3CCN2C2CC(=O)N(c3ccccc3)C2=O)cc1OC (configuration not stated)	18*	/	-3	-7	0	16	0	-3
N=c1oc2cc(O)ccc2cc1C(=O)Nc1nc2ccccc2s1	92*	-103	-76	-1	1	24	80*	129*
CC(NC(=O)CSC(=S)N(C)C)C12CC3CC(CC(C3)C1)C2 (configuration not stated)	0	7	-12	-6	1	10	/	/
O=[N+]([O-])c1cc(S(=O)(=O)C(F)(F)F)ccc1NCC1CCCO1 (configuration not stated)	/	/	/	/	/	2	/	/
O=[N+]([O-])c1ccc(NCc2ccccc2N2CCC(CO)CC2)nc1	/	/	/	/	/	5	/	/
COc1cccc(NC(=S)N(CCc2c(C)[nH]c3ccccc23)Cc2cccs2)c1	16*	21	-8	4	1	-24	-2	-2
